Gli-Sufu block: antagonists of Gli-Sufu signaling; AID 588413; inhibition, % at 5 µM; Sufu-KO-LIGHT fibroblasts, Gli luciferase reporter luminescence; 340,000 compounds, 0.74% hits;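 active = inhibition above about 55%, limit read from the data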;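 also: 0% = DMSO-treated cells and 100% = wells with medium but no cells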
aDG glyco up: alpha-DG glycosylation activation; Pro5-aDG cells, alpha-DG glycosylation AlphaScreen (IIH6); 0% Pro5, 100% B10-LARGE cell signal; activation, % at 10 µM; 360,000 compounds, 0.22% hits; AID 624168;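 active = activation of at least 8% versus controls, or a plate z-score of at least 8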;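 also: Pro5 are CHO cells carrying HIG-tagged alpha-DG that lacks glycosylation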
HIV Env fusion: HIV envelope-mediated fusion inhibition. HeLa-JRFL Env/CEM21 cell fusion, luciferase. inhibition, % at 12.3 µM. 360,000 compounds, 1.1% hits. AID 651610;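 active = mean replicate inhibition score of at least 50 and every replicate individually at or above 50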;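 also: 0% = plate neutral controls and 100% = maraviroc near 300 nM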
GalR3 antagonist: human GalR3 antagonism. O60755. HEK293 GalR3-CNG cAMP membrane potential fluorescence; galR3 body fused to GalR1 C-terminus. inhibition, % at 3 µM. 360,000 compounds, 0.44% hits. AID 651719;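 active = inhibition above the screen-wide average plus 3 SD, cut at about 13% in these data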;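 also: forskolin and galanin both at EC90 stimulate the cells; cAMP rise reported by CNG channel membrane potential dye signal; 0% = forskolin plus galanin with DMSO and 100% = forskolin alone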
Target sequence (O60755 1-299 limits assumed): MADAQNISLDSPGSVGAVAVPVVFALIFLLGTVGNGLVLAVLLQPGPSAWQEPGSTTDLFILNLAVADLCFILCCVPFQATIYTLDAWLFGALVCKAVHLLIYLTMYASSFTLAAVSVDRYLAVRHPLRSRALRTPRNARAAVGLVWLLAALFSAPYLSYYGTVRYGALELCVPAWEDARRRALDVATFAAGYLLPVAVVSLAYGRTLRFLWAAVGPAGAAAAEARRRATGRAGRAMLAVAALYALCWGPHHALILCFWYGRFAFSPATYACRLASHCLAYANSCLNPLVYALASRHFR
NR2F2 inh: inhibitors of human COUP-TFII (NR2F2); 370,000 compounds, 0.7% hits; inhibition, % at 8.6 µM; AID 686940; P24468; HEK293T NGFI-A luciferase reporter, luminescence;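 active = inhibition above a per-plate cutoff, mean inhibition of test wells between control levels plus 3 SD, cut at about 38% in these data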;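 also: cells cotransfected with COUP-TFII expression vector driving the NGFI-A reporter; 0% = median of COUP-TF2 test wells and 100% = reporter-only cells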
Target sequence (P24468 whole entry, looked up): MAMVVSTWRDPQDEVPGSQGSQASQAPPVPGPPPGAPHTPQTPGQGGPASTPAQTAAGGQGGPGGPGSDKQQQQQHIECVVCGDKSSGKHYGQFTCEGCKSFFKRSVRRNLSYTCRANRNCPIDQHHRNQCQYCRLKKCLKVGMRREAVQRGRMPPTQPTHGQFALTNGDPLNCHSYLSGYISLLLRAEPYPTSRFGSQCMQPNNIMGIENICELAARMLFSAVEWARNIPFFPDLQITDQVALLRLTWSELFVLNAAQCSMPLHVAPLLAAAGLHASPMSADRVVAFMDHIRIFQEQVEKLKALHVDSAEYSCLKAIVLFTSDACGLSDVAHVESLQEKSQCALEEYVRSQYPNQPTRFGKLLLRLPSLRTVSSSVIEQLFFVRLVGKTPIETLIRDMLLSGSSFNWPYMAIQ
Gli antag conf: Gli-SUFU antagonism confirmation, single concentration | shares compounds with Gli-Sufu block | Sufu-KO-LIGHT cells, Gli luciferase reporter, luminescence | inhibition, % at 5 µM | 2,500 compounds, 40% hits | AID 602428;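 active = mean inhibition at 5 µM reaching about 45%, limit read from the data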;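 also: plate controls were DMSO-treated cells for no effect and wells lacking cells for full effect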
SufuKO cytotox: cytotoxicity counter-screen for Gli-SUFU antagonists; Sufu-KO-LIGHT cells cytotoxicity, ATP luminescence; cytotoxicity, % at 5 µM; 2,500 compounds, 32% hits; shares compounds with Gli-Sufu block;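 active = mean cytotoxicity at 5 µM above about 25%, limit read from the data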;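 also: cells exposed to compound overnight for roughly 16 to 18 hours; plate controls were DMSO wells with cells for no effect and medium without cells for full effect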
Wnt3a cs: counter-screen for Gli-SUFU antagonists: Wnt3a reporter inhibition; AID 651995; inhibition, % at 6.25 µM; 2,500 compounds, 20% hits; Wnt-LIGHT cells, Wnt3a-driven luciferase reporter, luminescence; shares compounds with Gli-Sufu block;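 active = mean inhibition above about 25%, limit read from the data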
An asterisk follows results filed as active; · = no result given; [ ] = remark or other dose. Rows were chosen to be rich in hits. Some 2.1% of all compounds tested hit in one or more screens of this group.

SMILES	Gli-Sufu block	aDG glyco up	HIV Env fusion	GalR3 antagonist	NR2F2 inh	Gli antag conf	SufuKO cytotox	Wnt3a cs
CN1/C(=C\C(=O)Nc2ccc(Cl)cc2)C(C)(C)c2ccccc21	-8.5	-0.3	-4.8	-4.9	-3.5	·	·	·
CC(NC(=O)Cc1cccs1)C(c1cccs1)N1CCN(c2ccccc2)CC1 (stereo not given)	-1.4	0.1	·	-11.1	-21.4	·	·	·
Cc1ccc(NC(=O)CC(NCC2CCCO2)C(=O)O)cc1C (stereo not given)	56.9*	0.4	-1.3	7.6	5.6	20.6	-2.1	13.6
CCN(CC)CCN1C(=O)c2ccccc2NC1c1ccc(N(C)C)cc1 (stereo not given)	2.6	0.1	·	-3.9	26.0	·	·	·
CC(C)(C)S(=O)N1Cc2cc(C(=O)NCCCN3CCOCC3)nc(-c3cccc(-c4cccc(F)c4)c3)c2[C@H]1CCO (stereo not given in full)	·	·	-7.1[16.7 µM]	·	·	·	·	·
Cc1noc(C)c1NC(=O)N[C@H]1CC[C@H](CCNC(=O)C2CCCCC2)O[C@@H]1CO	·	·	-18.5[16.7 µM]	·	·	·	·	·
CCC(=O)NC(c1ccc(C)cc1)c1ccc2cccnc2c1O (stereo not given)	89.3*	-0.4	-22.7	-6.9	-18.9	81.8*	41.6*	83.2*
CC(C)(C)n1nnnc1C(c1ccncc1)N1CCN(C2CCCCC2)CC1 (stereo not given)	0.8	0.4	·	-5.3	-12.2	·	·	·
Cc1ccc(C(=O)Nc2ccc(CC(=O)O)cc2)o1	6.5	0.1	-19.3	-2.0	3.1	·	·	·
COc1ccc(C2CC(c3ccc4ccccc4c3)=NN2C(=O)CNC2CCCCC2)cc1 (stereo not given)	26.8	5.5	-13.9	-7.5	13.8	·	·	·
COc1ccc(CCNc2ccncn2)cc1OC	-1.2	-0.1	-39.8	-2.9	-6.2	·	·	·
Cc1ccc(OCc2cc(C(=O)NC3CCCCC3)no2)cn1	56.8*	3.6	5.9	-7.2	31.0	27.0	17.5	-12.9
C[C@H]1CN([C@@H](C)CO)C(=O)c2cc(NC(=O)C3CC3)ccc2O[C@H]1CN(C)Cc1ccncc1	·	·	3.1[16.7 µM]	·	·	·	·	·
Cc1ccc(C)c(-c2csc(NC(=O)C3=COCCO3)n2)c1	62.8*	0.5	34.7	-1.9	2.0	62.9*	13.4	-24.7
CCN(CC)S(=O)(=O)c1ccc(N/N=C/c2cc(OC)c(OC)cc2OC)nc1	5.7	-0.2	·	-9.7	0.2	·	·	·
COc1ccc(S(=O)(=O)NCC2CCCN(Cc3ccc(OC)cc3F)C2)cc1 (stereo not given)	59.7*	0.1	0.0	-7.3	-8.9	26.1	-4.6	-15.0
COc1ccccc1-c1c(-c2ccc(O)cc2O)n[nH]c1C(F)(F)F	50.5	0.5	92.5*	-0.8	34.4	62.9*	23.6	31.1*
CCN1CC2=C(OC(N)=C(C#N)C2c2cccs2)/C(=C\c2cccs2)C1 (stereo not given)	76.5*	-0.2	·	-7.9	18.3	22.4	8.2	-33.4
Cc1ccc(S(=O)(=O)Cn2nnnc2C(c2ccc(F)cc2)N2CCCCC2)cc1 (stereo not given)	8.6	0.1	·	-2.6	1.6	·	·	·
C[C@H]1CN([C@@H](C)CO)C(=O)c2cc(-c3ccccc3)cnc2O[C@@H]1CN(C)Cc1cccnc1	·	·	0.6[16.7 µM]	·	·	·	·	·
O=C(CSC(=S)N1CCCC1)c1cc(Br)cc(Br)c1O	85.4*	·	-10.7	-5.3	4.1	9.3	9.3	-28.8
CC(C)CC#Cc1ccc2c(c1)O[C@@H](CN(C)S(=O)(=O)c1ccc(F)cc1)[C@H](C)CN([C@H](C)CO)S2(=O)=O	·	·	43.7[16.7 µM]	·	·	·	·	·
C[C@@H]1CN([C@@H](C)CO)S(=O)(=O)c2ccc(C#Cc3ccccc3)cc2O[C@H]1CN(C)C(=O)C1CC1	·	·	47.9[16.7 µM]	·	·	·	·	·
CC1CCCN(CCOc2cccc(Oc3ccccc3)c2)C1 (stereo not given)	51.0	0.1	16.2	-3.5	-12.5	27.4	9.2	-14.4
O=C(CCC(=O)c1ccccc1)Nc1ccc(C(=O)O)cc1	98.8*	0.0	-2.9	-3.3	15.0	19.1	7.3	6.4
SMILES	Gli-Sufu block	aDG glyco up	HIV Env fusion	GalR3 antagonist	NR2F2 inh	Gli antag conf	SufuKO cytotox	Wnt3a cs
COc1cccc2nc3c(C(=O)NCCN(C)C)cccc3cc12	69.7*	-0.2	-174.9	-2.0	-47.5	61.6*	23.2	-98.2
C[C@H](CO)N1C[C@H](C)[C@H](CN(C)CC2CCCCC2)OCCCC[C@H](C)Oc2ccc(NS(=O)(=O)c3cn(C)cn3)cc2C1=O	·	·	-19.3[16.7 µM]	·	·	·	·	·
Cc1ccc(S(=O)(=O)N[C@H]2C=C[C@H](CC(=O)NC3CCCCC3)O[C@@H]2CO)cc1	·	·	-6.5[16.7 µM]	·	·	·	·	·
O=c1c(-c2ccc(Oc3ccccc3)cc2)[n+]([O-])c2ccccc2n1OCc1ccccn1	94.6*	-0.3	-90.1	-3.6	-1.5	14.9	3.6	-0.5
COc1ccc(-c2c[n+]3c(n2-c2ccccc2)SCC3)cc1OC	-2.8	-0.1	-4.6	-3.5	-1.7	·	·	·
COC(=O)[C@@]12CCCCN1[C@H](c1ccc(-c3ccccc3)cc1)[C@@H]1C(=O)N(C)C(=O)[C@@H]12	83.2*	0.1	10.1	-4.6	-7.5	26.2	1.3	25.1*
C[C@@H]1CCCCO[C@@H](CN(C)S(=O)(=O)c2cn(C)cn2)[C@H](C)CN([C@@H](C)CO)C(=O)c2cc(NC(=O)Nc3ccc(F)cc3)ccc2O1	·	·	36.7[16.7 µM]	·	·	·	·	·
CN(C)c1ccc(NC(=O)CSc2nc3ccccc3c(=O)n2C2CCCCC2)cc1	1.1	-0.6	-29.6	-5.8	12.9	·	·	·
COCCNC(=O)C1CCN(C(=O)c2cc3sccc3n2Cc2ccc(F)cc2)CC1	12.8	2.4	35.9	-7.6	12.8	·	·	·
CC1CCN(C(=S)Nc2ccc(F)cc2)CC1	64.4*	-0.3	13.8	-1.0	4.5	15.4	22.4	-9.3
COc1ccc2[nH]c3c(c2c1)CC(C)NC3=O (stereo not given)	-11.4	-0.1	22.6	-5.6	31.8	·	·	·
CCC(=O)NC1CCN(C(=S)NC)CC1	56.8*	-0.1	-10.7	-0.4	3.9	6.5	4.5	-21.6
C[C@@]12C(=O)N(Cc3ccc(Cl)cc3)CC(=O)N1[C@H]1c3ccccc3OC[C@@H]1[C@@H]2c1ccccc1	-14.2	0.3	29.0	-6.9	8.4	·	·	·
COCC(=O)N(C)C[C@@H]1Oc2cc(-c3ccc(F)cc3)ccc2S(=O)(=O)N([C@@H](C)CO)C[C@@H]1C	·	·	-0.4[16.7 µM]	·	·	·	·	·
COC(=O)CCC(=O)NC(=S)Nc1sc(C)c(C)c1C(N)=O	53.6	-0.2	-12.6	-2.1	-41.2	49.6*	51.4*	-31.1
C[C@H]1CN([C@@H](C)CO)C(=O)Cc2cc(NC(=O)CCN3CCOCC3)ccc2O[C@H]1CN(C)S(=O)(=O)c1cccs1	·	·	-0.9[16.7 µM]	·	·	·	·	·

Assay outcomes as filed in PubChem BioAssay.
